Laboratory results: the supplement of paper PMC4022240
± gives the standard deviation.

Tests used:
Assay in all cases: peptide microarray binding signal (635 nm), min-max normalized on array (fraction of array maximum); higher = stronger binding
[1] = target: T1, HaloTag-ATRX ADD domain (163-292)
T1 chain: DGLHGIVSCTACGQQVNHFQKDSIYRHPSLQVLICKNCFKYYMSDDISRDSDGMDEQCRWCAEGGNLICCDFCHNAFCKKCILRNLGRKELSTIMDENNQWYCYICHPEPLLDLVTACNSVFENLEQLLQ
Outline: (§1)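 For each library, binding signal was taken as the triplicate-spot mean intensity and then min-max scaled. Spots of histone 13-mer peptide–cellulose conjugates on nitrocellulose, printed in triplicate with a Cy3 tracer, were probed for 1 h at 4°C with either biotin-labelled HaloTag reader fusions (10 nM to 1 μM) and streptavidin-Alexa Fluor 647 or rabbit histone antibodies (1:10,000 to 1:2,000) and anti-rabbit Alexa 647. Readout at 635 nm came from an Axon GenePix 4000B.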

[2] = target: HaloTag-ING2 PHD (mouse Ing2 200-280)
Outline: as §1

[3] = target: anti-H3K4me3 antibody ab8580
Outline: as §1

[4] = target: anti-H3K9me3 antibody ab8898
Outline: as §1

[5] = peptide region: H4 1-13, peptide modifications: H4R3cit, binder concentration: 1:2,000 dilution
[6] = peptide region: H4 1-13, peptide modifications: H4R3cit, binder concentration: 1:10,000 dilution
[7] = peptide region: H4 1-13, peptide modifications: H4K5ac H4K8ac, binder concentration: 1:2,000 dilution
[8] = peptide region: H4 1-13, peptide modifications: H4K5ac H4K8ac, binder concentration: 1:10,000 dilution
[9] = peptide region: H3 112-124, peptide modifications: H3R116me2a, binder concentration: 1:2,000 dilution
[10] = peptide region: H3 112-124, peptide modifications: H3R116me2a, binder concentration: 1:10,000 dilution
[11] = peptide region: H3 112-124, peptide modifications: H3R116cit, binder concentration: 1:2,000 dilution
[12] = peptide region: H3 112-124, peptide modifications: H3R116cit, binder concentration: 1:10,000 dilution
[13] = peptide region: H4 1-13, peptide modifications: H4R3me2a, binder concentration: 1:2,000 dilution
[14] = peptide region: H4 1-13, peptide modifications: H4R3me2a, binder concentration: 1:10,000 dilution

B1: H4 1-13 S G Rcit G K G G K G L G K G (peptide)
chain: SGRGKGGKGLGKG
[1]; peptide region: H4 1-13, peptide modifications: H4R3cit, binder concentration: 50 nM
  peptide microarray binding signal: 0.00524 ± 0.00048
[1]; peptide region: H4 1-13, peptide modifications: H4R3cit, binder concentration: 500 nM
  peptide microarray binding signal: 0.0149 ± 0.00041
[2]; peptide region: H4 1-13, peptide modifications: H4R3cit, binder concentration: 10 nM
  peptide microarray binding signal: 0.00209 ± 0.00016
[2]; peptide region: H4 1-13, peptide modifications: H4R3cit, binder concentration: 100 nM
  peptide microarray binding signal: 0.00468 ± 0.00014
[3]; [5]
  peptide microarray binding signal: 0.00104 ± 0.00043
[3]; [6]
  peptide microarray binding signal: 0.001997 ± 1.8e-05
[4]; [5]
  peptide microarray binding signal: 0.00199 ± 3.7e-05
[4]; [6]
  peptide microarray binding signal: 0.00161 ± 4.1e-05

B2: H4 1-13 S G R G Kac G G Kac G L G K G (peptide)
chain: SGRGKGGKGLGKG
[1]; peptide region: H4 1-13, peptide modifications: H4K5ac H4K8ac, binder concentration: 50 nM
  peptide microarray binding signal: 0.00737 ± 0.00034
[1]; peptide region: H4 1-13, peptide modifications: H4K5ac H4K8ac, binder concentration: 500 nM
  peptide microarray binding signal: 0.0151 ± 0.00043
[2]; peptide region: H4 1-13, peptide modifications: H4K5ac H4K8ac, binder concentration: 10 nM
  peptide microarray binding signal: 0.00746 ± 6.7e-05
[2]; peptide region: H4 1-13, peptide modifications: H4K5ac H4K8ac, binder concentration: 100 nM
  peptide microarray binding signal: 0.0206 ± 0.0023
[3]; [7]
  peptide microarray binding signal: 0.00177 ± 8.8e-05
[3]; [8]
  peptide microarray binding signal: 0.00285 ± 8.8e-05
[4]; [7]
  peptide microarray binding signal: 0.00068 ± 7.5e-05
[4]; [8]
  peptide microarray binding signal: 0.00156 ± 5.5e-05

B3: H3 112-124 I H A K Rme2a V T I M P K D I (peptide)
chain: IHAKRVTIMPKDI
[1]; peptide region: H3 112-124, peptide modifications: H3R116me2a, binder concentration: 50 nM
  peptide microarray binding signal: 0.00257 ± 3e-05
[1]; peptide region: H3 112-124, peptide modifications: H3R116me2a, binder concentration: 500 nM
  peptide microarray binding signal: 0.00719 ± 0.00024
[2]; peptide region: H3 112-124, peptide modifications: H3R116me2a, binder concentration: 10 nM
  peptide microarray binding signal: 0.00322 ± 3.5e-05
[2]; peptide region: H3 112-124, peptide modifications: H3R116me2a, binder concentration: 100 nM
  peptide microarray binding signal: 0.007583 ± 5.2e-05
[3]; [9]
  peptide microarray binding signal: 0.000396 ± 1.8e-05
[3]; [10]
  peptide microarray binding signal: 0.000514 ± 1.1e-05
[4]; [9]
  peptide microarray binding signal: 0.00154 ± 0.0003
[4]; [10]
  peptide microarray binding signal: 0.00098

B4: H3 112-124 I H A K Rcit V T I M P K D I (peptide)
chain: IHAKRVTIMPKDI
[1]; peptide region: H3 112-124, peptide modifications: H3R116cit, binder concentration: 50 nM
  peptide microarray binding signal: 0.00583 ± 8.8e-05
[1]; peptide region: H3 112-124, peptide modifications: H3R116cit, binder concentration: 500 nM
  peptide microarray binding signal: 0.0207 ± 0.0059
[2]; peptide region: H3 112-124, peptide modifications: H3R116cit, binder concentration: 10 nM
  peptide microarray binding signal: 0.00895 ± 0.0012
[2]; peptide region: H3 112-124, peptide modifications: H3R116cit, binder concentration: 100 nM
  peptide microarray binding signal: 0.00992 ± 0.0023
[3]; [11]
  peptide microarray binding signal: 0.00451 ± 0.0016
[3]; [12]
  peptide microarray binding signal: 0.00359 ± 0.00055
[4]; [11]
  peptide microarray binding signal: 0.00177 ± 0.00034
[4]; [12]
  peptide microarray binding signal: 0.00179 ± 8.5e-05

B5: H4 1-13 S G Rme2a G K G G K G L G K G (peptide)
chain: SGRGKGGKGLGKG
[1]; peptide region: H4 1-13, peptide modifications: H4R3me2a, binder concentration: 50 nM
  peptide microarray binding signal: 0.0021 ± 9.6e-06
[1]; peptide region: H4 1-13, peptide modifications: H4R3me2a, binder concentration: 500 nM
  peptide microarray binding signal: 0.00305 ± 6.3e-05
[2]; peptide region: H4 1-13, peptide modifications: H4R3me2a, binder concentration: 10 nM
  peptide microarray binding signal: 0.00269 ± 4e-05
[2]; peptide region: H4 1-13, peptide modifications: H4R3me2a, binder concentration: 100 nM
  peptide microarray binding signal: 0.00404 ± 9.1e-05
[3]; [13]
  peptide microarray binding signal: 0.000227 ± 4.2e-06
[3]; [14]
  peptide microarray binding signal: 0.000856 ± 2.3e-05
[4]; [13]
  peptide microarray binding signal: 1.51e-05 ± 1.7e-07
[4]; [14]
  peptide microarray binding signal: 0.000577 ± 1.2e-05
